Assay results published in PubChem BioAssay (NCATS).
Several values for one entry are separate records, joined by “and”; a condition that tells them apart may be missing. Identical values can stand only once. Inconclusive results are not listed. Where a call stands in place of a potency, no number is given. Activity calls are given as the source filed them. The call rests on the fitted dose curve; in most records, active means well fitted cell-killing curve with a large enough effect; inconclusive means small, poorly fitted or top-dose-only effect; inactive means no such curve, though single readings can be large or run the other way.

Experiment: qHTS of pediatric cancer cell lines to identify multiple opportunities for drug repurposing: Primary screen for MG 63 (6-TG R) cells (AID 1347105); further: nearly all actives have a fitted effect of over 50% in size
Settings: MG 63 (6-TG R) viability, CellTiter-Glo, 48 h; series mostly up to 46 µM
Source text: Drug repurposing or repositioning has been offered as a strategy for drug development in oncology programs. This approach has special potential for childhood cancers and other rare or orphan diseases, where the expected return on new drug development has been a disincentive to pharmaceuticals. […] In this project we exploit the poly-pharmacology of drugs to discover new indications via phenotypic screening of a panel of 19 well-characterized cell lines derived from solid tumors seen in children and adolescents. The goal is to identify approved drugs with previously unrecognized anticancer properties that has the potential to reveal new mechanisms and biological processes involved in carcinogenesis or drug resistance. We employed a titration-based paradigm (quantitative high-throughput screening or qHTS), where all compounds were tested at multiple concentrations for their effect on cell viability. Concentration-response curves (CRCs) were derived directly from the primary screen, and both potency and efficacy values were used to identify compounds with robust bioactivity profiles. We screened the NIH Chemical Genomics Center (NCGC) Pharmaceutical Collection (NPC) and Mechanism Interrogation Plate (MIPE) small molecule collections of approved and investigational compounds against these cell lines; and measured metabolically active cells after 48 hours of compound treatment as a proxy for cell viability. […] Assay Submitter: Nathalia J. Martinez, National Center for Advancing Translational Sciences, National Institutes of Health, Rockville, MD, USA; email: natalia.martinez@nih.gov Shen, M et al. Quantitative high-throughput phenotypic screening of pediatric cancer cell lines identifies multiple opportunities for drug repurposing. Oncotarget 2017 Dec 19;9(4):4758-4772. PMID 29435139.
The cells were obtained from University of North Carolina (UNC), Pediatric Preclinical Testing Program (PPT), and Coriell Institute (CI). qHTS cell viability assay: Cells were assayed in growth media at a density of 500-1,000 cells/well. Five microliters of cells were dispensed into 1,536-well, white, solid-bottom, TC-treated plates (Greiner Bio One) using a multidrop dispenser and incubated at 37 degrees C, 5% CO2, under a humidified atmosphere for 5 hours. Twenty-three nanoliters of compounds and controls (neutral control DMSO or positive control bortezomib at final concentration of 2.3 µM) were subsequently transferred by Kalypsys pintool. For primary screens, the MIPE collection was tested at 11-point dilutions (final concentrations range from 0.78 nM to 46 µM) and the NPC collection at 8-point dilutions (final concentrations range from 0.59 nM to 46 µM). Compounds tested in follow-up screens were assayed at 11-point dilutions. Cells were incubated for 48 hours, followed by addition of 3 µL of CellTiter-Glo (Promega). After a 15 min incubation at room temperature, samples were analyzed for luminescence intensity using a ViewLux High-throughput CCD imager equipped with clear filters.
Potency means the concentration at half of the fitted maximal effect.

Structure (SMILES) | Potency
O=C(c1ccc(F)cc1)C1CCN(CCn2c(=O)[nH]c3ccccc3c2=O)CC1 | inactive
Cc1ccc(C(=O)Nc2ccc(S(=O)(=O)O)c3cc(S(=O)(=O)O)cc(S(=O)(=O)O)c23)cc1NC(=O)c1cccc(NC(=O)Nc2cccc(C(=O)Nc3cc(C(=O)Nc4ccc(S(=O)(=O)O)c5cc(S(=O)(=O)O)cc(S(=O)(=O)O)c45)ccc3C)c2)c1 | inactive
CN1CCN2c3ccccc3Cc3ccccc3C2C1 (stereo not given) | inactive
CCC1(C)CC(=O)NC1=O (stereo not given) | inactive
CN(CCOc1ccc(NS(C)(=O)=O)cc1)CCc1ccc(NS(C)(=O)=O)cc1 | inactive
CN1CCC(=C2c3ccccc3C=Cc3ccccc32)CC1 | inactive
CC[C@@]1(O)C(=O)OCc2c1cc1n(c2=O)Cc2cc3c(CN(C)C)c(O)ccc3nc2-1 | 66.8 nM (active) and 296 nM (active)
Cc1cn([C@H]2C=C[C@@H](CO)O2)c(=O)[nH]c1=O | inactive
O=C(c1ccc(OCCN2CCCCC2)cc1)c1c(-c2ccc(O)cc2)sc2cc(O)ccc12 | 26.6 µM (active) and 18.7 µM (active)
CCOC(=O)C(C)(C)Oc1ccc(Cl)cc1 | inactive
N[C@@H](Cc1c[nH]c2ccc(O)cc12)C(=O)O | inactive
CN1CCC(=C2c3ccccc3CC(=O)c3sccc32)CC1 | 23.5 µM (active)
CC1COc2c(N3CCN(C)CC3)c(F)cc3c(=O)c(C(=O)O)cn1c23 (stereo not given) | inactive
O=c1c(-c2ccc(O)cc2)coc2cc(O)cc(O)c12 | inactive
O=C1Cc2cc(CCN3CCN(c4nsc5ccccc45)CC3)c(Cl)cc2N1 | inactive
COc1ccccc1OCCNCC(O)COc1cccc2[nH]c3ccccc3c12 (stereo not given) | inactive
O=c1[nH]cc(F)c(=O)[nH]1 | inactive
CS(=O)(=O)Nc1ccc([N+](=O)[O-])cc1Oc1ccccc1 | inactive
CN(Cc1cnc2nc(N)nc(N)c2n1)c1ccc(C(=O)N[C@@H](CCC(=O)O)C(=O)O)cc1 | inactive
CN(C)CCC=C1c2ccccc2C=Cc2ccccc21 | inactive

Structure (SMILES) | Potency
CS(=O)(=O)CCNCc1ccc(-c2ccc3ncnc(Nc4ccc(OCc5cccc(F)c5)c(Cl)c4)c3c2)o1 | 5.9 µM (active)
CCN1CCCC1CNC(=O)c1cc(S(=O)(=O)CC)c(N)cc1OC (stereo not given) | inactive
O=C1N(c2ccccc2)c2ccccc2C1(Cc1ccncc1)Cc1ccncc1 | inactive
Cc1cc(C(C)(C)C)cc(C)c1CC1=NCCN1 | inactive
Nc1nnc(-c2cccc(Cl)c2Cl)c(N)n1 | inactive
CNCCCC12CCC(c3ccccc31)c1ccccc12 | 16.8 µM (active)
Cn1c(=O)c2c(ncn2C)n(C)c1=O | inactive
NC(=O)OCC(COC(N)=O)c1ccccc1 | inactive
NCCc1cnc[nH]1 | inactive
CC12CC3CC(C)(C1)CC(N)(C3)C2 | inactive
CC(C(=O)O)c1cccc(C(=O)c2ccccc2)c1 (stereo not given) | inactive
COc1ccc(CCN(C)CCCC(C#N)(c2ccc(OC)c(OC)c2)C(C)C)cc1OC (stereo not given) | inactive
O=C(CCCN1CCC(O)(c2ccc(Cl)cc2)CC1)c1ccc(F)cc1 | inactive
Clc1ccc2c(c1)C(N1CCNCC1)=Nc1ccccc1O2 | inactive
CC1(CN2CCC(n3c(=O)[nH]c4ccccc43)CC2)OCc2ccccc2-n2cccc21 (stereo not given) | inactive
Cc1cnc(C(=O)NCCc2ccc(S(=O)(=O)NC(=O)NC3CCCCC3)cc2)cn1 | inactive
CCOC(=O)Nc1ccc(NCc2ccc(F)cc2)nc1N | inactive
COc1cc2nc(N3CCN(C(=O)C4COc5ccccc5O4)CC3)nc(N)c2cc1OC (stereo not given) | inactive
Fc1ccc([C@@H]2CCNC[C@H]2COc2ccc3c(c2)OCO3)cc1 | inactive
CCOC(=O)c1ncn2c1CN(C)C(=O)c1cc(F)ccc1-2 | inactive
